Assay outcomes as filed in PubChem.
In the library only some 2.2% were active in any assay of this set; here they are far more common.
GLP1R ag – GLP-1 receptor (human) agonism; P43220; AID 624172; 0.007% of 380,000 active; Potency, µM (doses to about 45.6 µM), usual class: activators; HEK293 GLP-1R CRE-luciferase, luminescence, 4-6 h; cells express a hypersensitive GLP-1R form
Target sequence (P43220 whole entry, looked up): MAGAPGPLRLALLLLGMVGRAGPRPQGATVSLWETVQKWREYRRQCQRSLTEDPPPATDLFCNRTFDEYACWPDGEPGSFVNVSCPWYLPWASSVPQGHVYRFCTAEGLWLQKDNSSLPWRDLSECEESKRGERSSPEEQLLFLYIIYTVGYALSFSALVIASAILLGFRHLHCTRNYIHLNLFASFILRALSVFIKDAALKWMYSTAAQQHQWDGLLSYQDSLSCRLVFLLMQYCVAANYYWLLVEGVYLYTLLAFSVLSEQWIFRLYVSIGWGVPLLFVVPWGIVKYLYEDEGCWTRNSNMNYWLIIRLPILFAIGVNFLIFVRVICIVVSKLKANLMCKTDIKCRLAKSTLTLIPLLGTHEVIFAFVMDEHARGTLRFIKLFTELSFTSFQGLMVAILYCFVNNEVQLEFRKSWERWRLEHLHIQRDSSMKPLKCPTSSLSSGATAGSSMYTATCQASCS
GLP-1R inv ag – inverse agonists of human GLP-1 receptor; HEK293 GLP-1R CRE-luciferase, luminescence, 24 h; GLP-1R form is constitutively active; Potency, µM (top dose mostly 38.3 µM), usual class: inhibitors; 1.6% of 410,000 active; note: nearly all actives have a fitted effect of over 55% in size
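HEK293 cells stably co-expressing constitutively active GLP-1R and a cAMP-responsive luciferase reporter were seeded in DMEM with 10% Nu serum, given compounds after 12 h, and incubated 24 h at 37 deg C. Luminescence was then read.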
MmCpn inh – blocks the Methanococcus maripaludis chaperonin Mm-Cpn | purified Mm-Cpn ATPase, ADP Transcreener TR-FRET | Potency, µM (top dose mostly 76.9 µM), most hits filed as inhibitors | 0.031% of 330,000 active | AID 504842; note: nearly all actives have a fitted effect of over 80% in size
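Measured: ADP formation by purified Mm-CPN. Conditions: 25 nM protein, 10 uM ATP, Tris pH 7.4 with Mg2+, K+ and DTT, 37°C for 30 min. Detection: Transcreener HTRF after 30 min at room temperature.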
CCT chaperon mod – cytosolic chaperonin activity modulation; purified chaperonin ATPase assay, HTRF ADP detection, 30 min; 0.3% of 360,000 active; AID 651819; activity change, % (concentration not given with the values), hits read low; in the data active = activity change below about -30%
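Enzyme 40 or 20 nM (batch-dependent) in Tris pH 7.4/KCl/MgCl2/DTT; cpd 76 uM single point; ATP 10 uM; 30 min 37 °C; Transcreener ADP HTRF detection, 30 min RT; ratio 665/615.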
GLP1R cytotox – cytotoxicity in counter-screen for GLP-1R inverse agonists; 0.13% of 410,000 active; HEK293 cAMP-luciferase reporter cells, luminescence, 24 h; AID 624418; Potency, µM (titrated, usually from 38.3 µM), hits mostly inhibitors;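 note: loss of luciferase light is scored as toxicity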
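To flag toxic compounds, the library was rerun on cells for 24 hr at 37 deg C and 5% CO2. Viability-linked luminescence was captured 12 min after adding luciferase detection reagent.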
uPA surface inh – blocks generation of uPA at the cell surface | 0.31% of 330,000 active | cell surface uPA generation assay, qHTS | AID 540303 | Potency, µM (doses to about 38.3 µM), actives largely listed as inhibitors; active = well fitted inhibition curve with a large enough effect; inconclusive = small, poorly fitted or top-dose-only effect; inactive = no such curve, though single readings can be large or run the other way; tested in mouse RAW 264.7 cells; note: nearly all actives have a fitted effect of over 55% in size
A number is an active result; - = inactive; ? = inconclusive; . = no result given; ! = not active in a repeat. Unless noted, calls come from the whole dose curve; as a rule, active = well fitted curve in the direction sought with a large enough effect; inconclusive = small, poorly fitted or top-dose-only effect, or another doubt; inactive = no such curve, though single readings can be large; an effect the other way counts as inactive or inconclusive.

SMILES	GLP1R ag	GLP-1R inv ag	MmCpn inh	CCT chaperon mod	GLP1R cytotox	uPA surface inh
Cc1cccc(NP(=O)(Oc2ccccc2F)Oc2ccccc2F)c1	-	11µM	-	-	?	-
C=CC[C@@H](Cc1ccc(F)cc1)C(=O)OC[C@@H]1CCCN1C(=O)[C@@H](CC=C)CC(=O)N[C@H](CO)Cc1ccccc1	-	?	-	-	-	-
CC(=O)Oc1ccc2c3c1OC1[C@@H](OC(C)=O)C=C[C@H]4[C@H](C2)N(C)CC[C@]314 (stereo partly specified)	-	.	.	.	.	.
NC1=C(Br)C(=O)c2ncccc2C1=O	-	3.2µM	.	-	4µM	-
COc1cc(N=Nc2cccc(S(N)(=O)=O)c2)c2ccccc2c1N	-	?	-	-	?	-
CNC(C)Cc1ccc2c(c1)OCO2 (stereo unspecified)	-	.	.	.	.	.
CCCCCCCCCCCCCCCC[n+]1ccccc1	-	3.5µM	.	-	?	0.71µM!
COC(=O)c1ccc(Nc2cc(C)nc3ccc(C)cc23)cc1	-	10µM	-	-39	?	-
COC(=O)c1cc(=O)n(Cc2ccco2)c(=Nc2ccc(F)c(Cl)c2)s1	-	2.8µM	-	-	-	10µM
COc1ccccc1-c1ncn(Cc2cccc(-c3ccccc3)c2)c1CC(C)C	-	?	.	-	?	.
CC1=CC2/C=C(\C)CCC(O)C(O)/C=C/C(=O)C23C(=O)NC(CC(C)C)C3C1C (stereo unspecified)	-	?	.	-	?	1µM
Nc1c(C(=O)NCC2CCCO2)c2nc3ccccc3nc2n1-c1ccccc1 (stereo unspecified)	-	?	-	-	-	-
CCn1nc(/C=C/c2ccccc2)nc2c(=O)n(C)c(=O)nc1-2	-	?	-	-	?	-
Cc1cc(C(=O)Nc2ccc3c(c2)OCCO3)nn1C(C)(C)C	-	-	-	-	-	-
C[C@H]1CN([C@@H](C)CO)C(=O)c2cccc(NC(=O)Nc3ccc(C(F)(F)F)cc3)c2O[C@@H]1CN(C)C(=O)Nc1ccc(F)cc1	-	11.2µM	-	-	?	?
COc1cc(OC)c2c(-c3cccc(-c4ccc(N(C)C)cc4)c3)cc(=O)oc2c1	-	?	-	-	?	1µM
COc1ccc(-n2c(/C=C/c3ccc4c(c3)OCO4)nc3ccccc3c2=O)cc1	-	?	-	-40	-	-
CN1CCN(c2ccc([N+](=O)[O-])c(NCc3ccco3)c2)CC1	-	?	-	-	-	-
CCCn1c(=N)n(CC(O)COc2cccc(C)c2)c2ccccc21 (stereo unspecified)	-	-	-	-	?	-
COc1cc(C2c3cc4c(cc3C(OC3OC5COC(c6cccs6)OC5C(O)C3O)C3COC(=O)C23)OCO4)cc(OC)c1O (stereo unspecified)	-	?	-	-	?	-
Fc1ccc(C2=CCN(C(c3ccc(Cl)cc3)c3nnnn3Cc3ccccc3)CC2)cc1 (stereo unspecified)	-	5.6µM	-	-	-	-
COc1ccccc1/C=C/C1(C(=O)NC2CCCC2)CC(=O)N1c1ccc(F)cc1 (stereo unspecified)	-	3.5µM	-	-	?	-
CC1(Cc2ccc(C(F)(F)F)nc2)C(=O)Nc2cc(-c3ccccc3Cl)ccc21 (stereo unspecified)	-	?	.	-	-	.
O=c1[nH]c(=O)n(C2CCCCCC2)c(O)c1C=NCc1ccc(F)cc1	-	10µM	-	-	-	-
CN1C(=O)C(=Cc2ccccc2OCc2ccccc2Cl)C(=O)N(C)C1=O	-	10µM	-	-	-	-
SMILES	GLP1R ag	GLP-1R inv ag	MmCpn inh	CCT chaperon mod	GLP1R cytotox	uPA surface inh
CCc1cc(OC)c(CC(C)N)cc1OC (stereo unspecified)	-	.	.	.	.	.
COc1ccccc1CNCC(=O)Nc1cc(S(=O)(=O)N2CCCCC2)ccc1C	-	?	-	-	-	-
CCCCCCCCN1C(=O)[C@H](CC(=O)N2CCCCC2)C[C@@]2(C(=O)OCC)CCCC=C12	-	?	.	-	-	.
COc1ccccc1N1CCN(Cc2ccc(Br)cc2)CC1	-	10µM	-	-	-	-
c1ccc(Nc2nc(NCC3CCCO3)c3ccccc3n2)cc1 (stereo unspecified)	-	8.91µM	-	-	?	-
O=c1cc(CSc2ccc(Cl)cc2)nc(-c2ccccn2)[nH]1	-	?	-	-	?	?
O=C(NCCc1ccccc1)c1ccc2nccnc2c1	-	5µM	-	-	-	-
Cc1ccc(N/C(N)=N/c2nc(CSc3nnc(C)s3)cc(=O)[nH]2)c(C)c1	-	?	-	-	-	3.55µM
CCCCCc1cc(O)c2c(c1)OC(C)(C)C1CC=C(C)CC21 (stereo unspecified)	-	.	.	.	.	.
Cc1c(CN2CCC(CO)(CCOc3ccccc3)CC2)[nH]c2c(Cl)cccc12	-	4.5µM	-	-	?	-
O=C(NCCc1ccccc1)c1ccc(CSc2nc3cccnc3n2Cc2ccc(F)cc2)cc1	.	?	.	.	-	.
Cc1ccc(-n2c(C)cc(/C=N/NC(N)=S)c2C)cc1	-	?	-	-	?	-
COc1cccc(CNC(=O)c2cc3c(-c4ccccc4F)nn(C)c3s2)c1	.	?	.	.	-	.
COc1cc(NC(=O)c2csc(N)n2)cc(C(=O)Nc2cccc(C(F)(F)F)c2)c1	-	3.98µM	-	-	?	?
S=C=Nc1cccc(C2(N3CCCCC3)CCCCC2)c1	-	8.9µM	-	-	?	-
Cc1cccc(-n2c(/C=C/c3ccccn3)nc3ccccc3c2=O)c1	-	-	-	-38	-	-
Nc1cccc(-c2nc3ccc(C(=O)c4ccccc4)cc3[nH]2)c1	-	?	-	-	-	2µM
CCC(=O)c1ccc2c(c1)N(CCCN(C)C)c1ccccc1S2	-	11µM	.	-	?	?
COc1ccccc1C(=O)Nc1ccc2nc(SCC(=O)N3CCCc4ccccc43)sc2c1	.	?	.	.	-	.
CCOC(=O)c1c(C)n(-c2ccc(C)cc2)c2c(C(C(C)=O)C(=O)O)c(Br)c(O)c(O)c12 (stereo unspecified)	-	-	-	-	?	-
Fc1ccc(C[n+]2c(-c3ccccc3)cc(-c3ccccc3)cc2-c2ccccc2)cc1	-	?	-	-	-	8.9µM
CCN(CC)C(=O)CC(c1ccc(N(C)C)cc1)c1c(OC)cc(OC)c2c(-c3ccccc3)cc(=O)oc12 (stereo unspecified)	-	?	-	-	-	?
Cc1ccc(N2CCN(C(=O)c3cn(CC4CCCCC4)nn3)C(C)C2)cc1 (stereo unspecified)	-	?	.	-	-	-
Cc1cc(Br)ccc1S(=O)(=O)NCc1ccccc1	-	?	-	-	-	?
C[C@H](N)C(=O)c1ccccc1	-	.	.	.	.	.
Clc1ccc(C[n+]2c(-c3ccccc3)cc(-c3ccccc3)cc2-c2ccccc2)cc1	-	?	-	-	?	?
